Assay results published in the supplement of paper PMC6555819.

Columns and labels:
Test in all cases: PBM binding z-score (relative to random genomic background probes); higher = stronger binding; sequences stand for … in GC…GCGATTGACAGCGTAGAATGAAGG
[1] = tested on: RARb homodimer (NR concentration 270 nM)
Procedure, shortened: (§1)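 Ligand-free nuclear receptor dimers were applied to custom Agilent 4×180K protein-binding microarrays whose double-stranded probes carried direct-repeat seeds, single-nucleotide variants, half-site ablations and random human genomic background sequences in 34-nt variable regions. Incubation lasted 1 h. Binding z-scores were computed against the random background probes from regression-normalized fluorescence.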

[2] = tested on: RARg:RXRa (NR concentration 270 nM, RXRa partner concentration 90 nM)
Procedure, shortened: as §1

[3] = tested on: RARg homodimer (NR concentration 270 nM)
Procedure, shortened: as §1

[4] = tested on: RXRa DBDmut IVT, anti-RXR (DBD mutation: RXRa K156A/R161A, NR concentration 90 nM)
Procedure, shortened: as §1

[5] = tested on: RXRa homodimer (NR concentration 180 nM)
Procedure, shortened: as §1

[6] = tested on: THRa:RXRa (NR concentration 90 nM, RXRa partner concentration 90 nM)
Procedure, shortened: as §1

[7] = tested on: THRa homodimer (NR concentration 90 nM)
Procedure, shortened: as §1

[8] = tested on: VDR:RXRa (NR concentration 270 nM, RXRa partner concentration 90 nM)
Procedure, shortened: as §1

[9] = tested on: VDR homodimer (NR concentration 270 nM)
Procedure, shortened: as §1

Sequence	PBM binding z-score [1]	PBM binding z-score [2]	PBM binding z-score [3]	PBM binding z-score [4]	PBM binding z-score [5]	PBM binding z-score [6]	PBM binding z-score [7]	PBM binding z-score [8]	PBM binding z-score [9]
ATATGTAGTTTAGGGTCATTCAGAAAGTAGGGAA	3.24	4.01	2.73	2.93	5.24	4.29	3.64	4.64	4.3
ATATGGAGGTTAAGGGTCATTCAGGTTGGTTCGC	4.46	5.75	4.13	2.5	7.76	3.96	2.38	6.32	5.63
CTATGTAAGTTAAGGGGGTCATTCAGTTTGAAAG	3.7	4.43	3.19	3.07	5.16	3.78	2.28	6.67	5.94
CCTAGCAGGCCAGGGTCACCCAAGCATTTCGCTT	3.34	3.95	2.98	-0.0851	4.34	3.44	1.71	2.96	1.35
CCTAGTTGGTCAAGGTCACGCACGCTATAGGTAC	4.81	5.21	5.57	1.94	5.65	4.06	4.48	4.45	3.96
TCATATAGGTAATAAAGGTGAAAGTCGGCATCTA	1.76	1.51	0.992	1.83	2.06	1.59	0.669	1.42	0.491
CCTTACGGGTCACTCTAGGTTATAGCATCGGAGT	3.22	4.35	4.38	2	4.27	4.93	0.527	3.67	1.39
CCCGCTAGGTCATGGTCAGCTAATCTACAGTATG	3.38	4	4.55	1.57	3.06	3.21	1.91	1.69	0.379
ATATGTAGGTTAGGGTCATTCGGAAAGTAGGGAA	3.62	4.07	3.15	2.51	5.06	4.16	3.3	4.45	4.24
ACTAGTTGGTCAGCTGAGGTCACACTCAATTCGG	4.47	3.93	4.09	1.5	3.92	5.01	4.85	4.54	3.27
CCTTACGGGTCACGGTTATAGCACGGGTGGTACG	3.58	5.47	5.06	0.501	6.44	3.28	0.418	3.87	1.26
CGAACTAGGTCAACGGACAGTGAAAGGCGACGTA	2.82	4.11	4.8	1.34	3.39	2.36	0.45	1.12	0.394
GGAACTAGGGCAAAGTTGATAGCATCTGTCGACG	0.866	1.07	1.15	0.644	0.592	0.234	-0.621	-0.0768	-0.235
AGTCATAGTTCACTAGGTAACGTAAGATTCAGCT	2.32	2.32	2.72	1.82	1.6	1.11	0.171	1.12	0.797
AGTCAAAGTTCACTAGGTTACGTAAGATTCAGCT	4.27	5.33	6.12	4.29	4.53	2.55	0.508	4.71	3.98
CCTACTGGGCCATTCAGAGGTCATTGTTCATATG	4.14	4.19	2.88	1.2	3.37	3.23	1.38	3.9	3.59
CGAACTAGGTCAGAGCAGGACAGTGAAGGATGAT	1.84	2.48	3.25	0.613	1.11	4.2	0.0649	0.711	-0.21
CACACTAGGTCAAAGGTCAAAGTCGAGCCAACCA	5.42	9.01	7.38	3.45	10.4	4.85	2.4	6.85	4.12
GCTGCAAGGTCAACTGATGGTCAGCTAAAGCTCG	4.71	7.17	7.04	3.75	5.7	4.18	2.31	4.66	2.53
ATATGTAGGTTAGGGTGATTCAGAAAGTAGGGAA	1.48	0.779	0.813	0.979	1.02	2	1.65	1.09	0.713
ATGTGTAGGTTAGGGTCATTCAGAAAGTAGGGAA	3.9	4.4	3.74	2.52	5.52	4.17	3.9	4.65	4.18
CATACTAGGTCAAAGGTCAAAGTCGAGCCAACCA	5.51	8.9	7.33	3.12	9.95	4.98	2.11	6.61	3.51
AGTCAGAGTTCATCTAGGTAACGTAAGATATGCT	3.28	4.7	4.79	4.9	4.73	3.14	0.225	5.48	7.13
CCTACTGGGCCATTGAGAGGTCATTGATCATATG	3.78	4	2.63	0.642	3.13	3.06	1.26	–	3.78
ATCGAAAGGTCGTCGAGGTGAGTATACACCGTTT	3.07	4.59	4.35	1.72	5.2	3.83	0.955	–	2.41
ATATGTAGGTCAGCTGGGGTCATTCAGACTAGGC	5.26	6.13	6.32	2.43	6.85	5.44	3.41	–	5.57
TCTAGTTCGTCACGGAGGTCACACACGACGGGTA	4.28	4.52	4.04	2.51	4.68	3.67	2.73	–	3.58
TCGCGTAGGTTACGGGGGCATTCAGGGATGAAGA	2.37	3.63	2.87	1.99	3.08	3.93	1.5	–	2.44

Sequence	PBM binding z-score [1]	PBM binding z-score [2]	PBM binding z-score [3]	PBM binding z-score [4]	PBM binding z-score [5]	PBM binding z-score [6]	PBM binding z-score [7]	PBM binding z-score [8]	PBM binding z-score [9]
CCTACTGGGCCAAGGTCATTGACCAGTCAAAGCA	3.43	3.87	3.66	0.966	4.1	3.67	2.29	–	2.59
ACTAGTTGGTCAGCTGGGGTCACACACAATTCGG	4.07	4.45	3.92	1.28	5.58	4.71	3.54	–	3.33
CGAACTAGGTCAAAGGACAGTGATAGGCGACGTA	3.06	3.97	4.98	1.56	3.26	2.56	0.594	–	0.324
CGTCTAAGTTCAAGGTAACGTAACAGAAAGCAGC	2.51	3.53	4.06	4.62	2.82	3.09	2.02	–	3.41
CGAACTAGATCACCAGGACAGTGAAGAGGTTGGA	0.0313	-0.13	0.172	0.251	0.0064	0.901	0.52	–	-0.172
GATACAGGGTCATCTAGAGGCCAGAGTATGGAAA	3.71	7.56	5.37	3.39	6.6	3.76	0.837	–	2.85
CGATCTAGGTCAAAGGACAGTGAAAGGCGACGTA	2.74	3.63	4.58	1.7	2.76	2.62	0.472	–	0.297
GATTACGGGTCAAAGGTTATAGCATGAATAGAAT	3.44	7.12	4.85	2.27	9.48	3.95	0.146	–	1.64
CTATGTAGGTTAAGGGTGTCATTCAGTTTGAAAG	1.44	1.38	0.949	0.738	1.35	1.04	0.005	–	1.42
CGAACTAGGTCAAAGGAGAGTGAAAGGCGACGTA	2.43	3.75	4.22	1.62	3	2.32	0.277	–	0.0165
CTATGTAGGTTAAGGGGGTCAGTCAGTTTGAAAG	3.63	4.2	3.72	1.75	4.08	3.17	1.89	–	3.99
CAAGCTAGGTCAAGAGGTCAAAGTCCGCTTCCCG	5.7	8.34	7.66	2.58	8.24	4.31	2.36	–	3.64
ATATGTAGGTTAGGGTCACTCAGAAAGTAGGGAA	3.57	3.98	3.56	1.74	5.09	4.21	3.46	–	2.6
CCGAGTAGGTCACGAGGGGGCATTCAGTGCGAAT	4.35	6.3	6.32	2.29	5.11	4.54	0.959	–	3.61
TCGAGTAGGTAACGGGGGCATTCAGGGATGAAGA	1.54	2.02	1.09	1.75	1.74	3.76	1.33	–	2.49
CGAACAAGGTCAAAGGACAGTGAAAGGCGACGTA	3.95	5.92	5.92	3.59	5.76	3.57	1.54	–	2.26
AGAATGAGGTTACCAGAGATCAGGGAAACGCTTG	0.721	2.28	1.8	1.1	2.88	3.28	0.705	–	0.106
CGTCCAAGGTCAACAGGTCAGTGAAAGCGACGTG	5.3	7.26	7.37	3.65	6.49	4.23	2.98	–	2.51
CTTACTGGGCCAAAGGTCATTGATTCCAATGCTC	4.58	5.97	4.91	1.99	6.68	3.36	0.898	–	2.79
ATATGTAGGTTAGCGGGGGTCATTCAGACTAGGC	4.17	5.25	4.26	2.7	6.22	4.82	2.75	–	5.45
CCGAGTAGGTTACGGGGGGGCATTCAGTGCGAAT	3.09	4.41	4.19	2.7	2.73	4.4	3.04	–	4.76
CCAACTAGGTCACCAGGACAGTGAAGAGGTTGGA	3.74	4.53	5.37	1.24	3.51	3.37	1.89	–	0.883
CGAACCAGGTCAAAGGACAGTGAAAGGCGACGTA	2.94	4.32	4.33	2.36	3.81	3.21	1.24	–	1.15
CCGAGCAGGTTACGAGGGGGCATTCAGTGCGAAT	2.17	3.02	2.4	1.56	2.21	3.81	0.885	–	3.5
CCGAGTAGGTTACGAGGGGGCATTTAGTGCGAAT	2.18	3.09	2.33	1.31	2.16	3.92	0.585	–	2.81
CGAACTATGTCAAGGACAGTGAATCTCCGCACGC	0.507	0.587	0.808	0.328	0.197	1.76	1.21	–	-0.0899
AGTCCAAGTTCACTAGGTAACGTAAGATTCAGCT	1.95	2.53	2.98	4.3	1.74	1.54	0.381	–	4.4
